# Assay results taken from PubChem BioAssay.
# Values joined by “and” are separate entries in the source; they are usually repeats but may differ in a detail not shown here. Equal values may be shown once. Results filed as inconclusive are left out. Active and inactive are the calls of the source. Unless noted, cut-off not given; nearly all actives show AC50 up to about 26 µM.
# How the values were obtained:
# [1] = growth inhibition of DIPG glioma cells, dose response, cell-based, SU-DIPG-XVII, MIPE5.0, CellTiter-Glo, qHTS (AID 1347060); conditions: SU-DIPG-XVII viability, CellTiter-Glo ATP luminescence;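 on AC50: cells exposed to compound for 48 hours before viability readout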
# [2] = SU-DIPG-XXV glioma cell viability, MIPE5.0 library, qHTS (AID 1347068; cut-off not given, nearly all actives have IC50 up to about 30 µM;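 on IC50: cells exposed to compound for 48 hours before viability readout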)
# [3] = JHH-DIPG-1 glioma cell viability, MIPE5.0 library, CellTiter-Glo luminescence, qHTS (AID 1347067); conditions: JHH-DIPG-1 glioma viability, CellTiter-Glo ATP luminescence;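 further: cells exposed to compound for 48 hours before readout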
# [4] = growth inhibition of DIPG glioma cells, dose response, cell-based, SU-DIPG-XIII, MIPE4.0, CellTiter-Glo, qHTS (AID 1347061; cut-off not given, nearly all actives have AC50 up to about 37 µM;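 further: cells exposed to compound for 48 hours before readout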); conditions: SU-DIPG-XIII viability, CellTiter-Glo ATP luminescence
# [5] = growth inhibition of DIPG glioma cells, dose response, cell-based, JHH-DIPG-1, MIPE4.0, CellTiter-Glo, qHTS (AID 1347062; cut-off not given, nearly all actives have AC50 up to about 27 µM;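 on AC50: cells exposed to compound for two days before readout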); conditions: JHH-DIPG-1 viability, CellTiter-Glo ATP luminescence
# [6] = growth inhibition of DIPG glioma cells, dose response, cell-based, SU-DIPG-IV, MIPE4.0, CellTiter-Glo, qHTS (AID 1347063; cut-off not given, nearly all actives have AC50 up to about 30 µM;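 further: compound exposure lasted 48 hours before the viability readout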); conditions: SU-DIPG-IV viability, CellTiter-Glo ATP luminescence
# [7] = growth inhibition of DIPG glioma cells, dose response, cell-based, SU-DIPG-XIII, MIPE5.0, CellTiter-Glo, qHTS (AID 1347064; cut-off not given, nearly all actives have AC50 up to about 23 µM;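 on AC50: cells exposed to compound for 48 hours before the viability read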); conditions: SU-DIPG-XIII viability, CellTiter-Glo ATP luminescence
# [8] = viability loss in pontine glioma line – cell-based, SU-DIPG-XXV, MIPE5.0, CellTiter-Glo, qHTS, dose response (AID 1347065); conditions: CellTiter-Glo ATP luminescence;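 further: cells exposed to compound for 48 hours before ATP readout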
# [9] = SU-DIPG-VI glioma cell viability, MIPE4.0 library, CellTiter-Glo luminescence, qHTS (AID 1347066; cut-off not given, nearly all actives have AC50 up to about 30 µM;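 further: cells exposed to compound for 48 hours before readout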); conditions: CellTiter-Glo ATP luminescence
# [10] = kinase inhibitors against Plasmodium liver-stage infection, cell-based, known kinase inhibitor set, luminescence, hepatoma host viability (AID 624392; call rule not given here;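 further: infected cells incubated roughly two days before readout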); conditions: Plasmodium liver stage in hepatoma cells, luciferase luminescence, concentration not given here; liver cell % of control: measured here: host liver cell viability; parasite % of control: stronger effect = lower value
# [11] = sensitizers of A549 cells to miR-34 induction, primary screen, imaging, A549 dox-inducible miR-34, nuclei and caspase counts (AID 1347080;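 active means compounds whose cell count with miR-34 switched on is under 0.7 times the count with it off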); conditions: A549 miR-34 inducible, Hoechst nuclei count, 48 h
# [12] = survival rescue of mitochondrial mutant cells in low glucose, primary screen, MELAS cybrids, Rieske KO mouse fibroblasts, CellTiter-Glo (AID 1508586;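 active means mean z-score across replicates of 1.96 or higher in either the MELAS or the Rieske mutant cell line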;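 further: z relative to plate mean and SD of compound and empty wells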)
# [13] = tested on: Hepatitis C virus NS3 helicase; assay: HCV NS3 helicase inhibitors, primary screen, biochemical, fluorescence polarization, LOPAC1280 library (AID 687035; in the data active means inhibition above about 37%); conditions: Purified HCV NS3 helicase, Cy5-dT15 ssDNA binding fluorescence polarization; stronger effect = higher value; concentration not given here
# [14] = Cy5 fluorescence quenching or enhancement artefacts, artefact control for HCV NS3 helicase inhibitor project, biochemical, LOPAC1280 (AID 687037; call rule not given here); conditions: Cy5-DNA-NS3h complex fluorescence interference counterscreen
# [15] = phospholipid biosynthesis inhibitors in animal cells, primary screen, cell-based, LOPAC library, screen 4 (AID 1347384; call rule not given here); conditions: phospholipid biosynthesis inhibition screen, at 10 µM
# [16] = viability rescue of complex I mutant cybrids, primary screen, cell-based, galactose medium, ATP luminescence (AID 1645843;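 active means z-score of at least 1.8 in each of two replicates, scored against plate mean and spread of sample wells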;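 further: positive z means more ATP and so rescue of galactose-driven cybrid death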); conditions: complex I mutant cybrid cells, 72 h, stronger effect = higher value
# [17] = stronger effect = lower value, cell number ratio, induced over uninduced
# [18] = measured here: relative caspase fold change +Dox/-Dox
# [19] = measured here: total cells with miR-34 induction, stronger effect = lower value
# [20] = measured here: total cells without miR-34 induction
structure (smiles),measurement,setting,value
CC[C@H](Nc1ncnc2nc[nH]c12)c1oc2ccccc2c(=O)c1-c1cccc(F)c1,outcome,[1],inactive
same,outcome,[2],inactive
Cc1noc2c1-c1ccccc1C(c1ccc(Cl)cc1)=N[C@H]2CC(N)=O,outcome,[1],inactive
same,outcome,[2],inactive
CNc1ncc2cc(-c3cc(NC(=O)NCCC(C)(C)C)c(F)cc3C)c(C)nc2n1,outcome,[1],inactive
same,outcome,[2],inactive
CCS(=O)(=O)N1CCC(C(C)n2c(C)c(C(=O)NCc3c(OC)cc(C)[nH]c3=O)c3ccccc32)CC1 (stereo not given),outcome,[1],inactive
same,outcome,[3],inactive
same,outcome,[2],inactive
Cc1onc(-c2ccc(F)cc2)c1COc1ccc(C(=O)N2CCS(=O)(=O)CC2)cn1,outcome,[1],inactive
same,outcome,[3],inactive
same,outcome,[2],inactive
O=C(Nc1ccnc(NC(=O)C2CC2)c1)c1c(Cl)cccc1Cl,AC50,[1],9.34 µM (active)
same,AC50,[3],2.63 µM (active)
same,IC50,[2],7.42 µM (active)
CC(=O)C1CCC2C3CCC4=CC(=O)CCC4(C)C3CCC12C (stereo not given),outcome,[1],inactive
same,outcome,[3],inactive
same,outcome,[2],inactive
COc1cccc(Nc2ncnn3ccc(CN4CC[C@@H](N)[C@H](O)C4)c23)c1,AC50,[1],14.8 µM (active)
same,outcome,[3],inactive
same,outcome,[2],inactive
CC[C@@]1(O)C(=O)OCc2c1cc1n(c2=O)Cc2c-1nc1ccccc1c2CCNC(C)C,AC50,[1],0.00742 µM (active)
same,outcome,[2],inactive
CCOC(=O)[C@@H](N)CCC(=O)N[C@@H](CSCc1ccccc1)C(=O)N[C@@H](C(=O)OCC)c1ccccc1,outcome,[4],inactive
same,outcome,[5],inactive
same,outcome,[6],inactive
same,AC50,[7],18.6 µM (active)
same,AC50,[8],26.3 µM (active)
same,AC50,[3],23.5 µM (active)
same,outcome,[2],inactive
Cc1cn([C@@H]2C[C@@H](O)[C@H](CO)O2)c(=O)[nH]c1=O,outcome,[4],inactive
same,outcome,[5],inactive
same,outcome,[6],inactive
same,outcome,[7],inactive
same,outcome,[8],inactive
same,outcome,[9],inactive
same,outcome,[3],inactive
same,outcome,[2],inactive
O=C(CO)N1CCC(c2[nH]nc(-c3ccc(Cl)cc3)c2-c2ccncn2)CC1,liver cell % of control,[10],88.6% and 86.6% and 97.2%
same,parasite % of control,[10],11.9% (inactive) and 26% (inactive) and 30.9% (inactive)
same,outcome,[4],inactive
same,outcome,[5],inactive
same,outcome,[6],inactive
same,outcome,[7],inactive
same,outcome,[8],inactive
same,outcome,[9],inactive
same,outcome,[2],inactive
Cc1ccc(NC(=O)Nc2cc(C(F)(F)F)ccc2F)cc1Nc1ccc2c(c1)NC(=O)/C2=C\c1ccc[nH]1,AC50,[4],18.7 µM (active)
same,AC50,[5],18.7 µM (active)
same,AC50,[6],4.18 µM (active)
same,AC50,[7],8.33 µM (active)
same,AC50,[8],6.61 µM (active)
same,AC50,[9],3.72 µM (active)
same,AC50,[3],10.5 µM (active)
same,IC50,[2],9.34 µM (active)
CC(=O)N1CCN(CCOc2ccc(C3CCN(C4=Nn5c(nnc5C(F)(F)F)CC4)CC3)cc2)CC1,outcome,[1],inactive
same,fold change,[11]; [17],0.859 (inactive)
same,fold change,[11]; [18],0.882
same,cell count,[11]; [19],5930
same,cell count,[11]; [20],6900
same,z-score,"[12]; MELAS cybrid survival, CellTiter-Glo 48 h, stronger effect = higher value",-0.00811 (inactive)
same,z-score,"[12]; Rieske KO mouse fibroblast survival, CellTiter-Glo 72 h",-0.339
O=S(=O)(N=Cc1c(O)ccc2ccccc12)c1cccs1,outcome,[4],inactive
same,outcome,[5],inactive
same,AC50,[6],9.35 µM (active)
O=C(NCCCCN1CCOCC1)c1cc2ccccc2o1,outcome,[4],inactive
same,outcome,[5],inactive
same,outcome,[6],inactive
same,outcome,[7],inactive
same,outcome,[8],inactive
same,outcome,[9],inactive
same,AC50,[3],23.5 µM (active)
same,outcome,[2],inactive
CN(C)C1CCN(C(=O)c2ccc(NC(=O)Nc3nc(N4CCOCC4)nc(N4CCOCC4)n3)cc2)CC1,AC50,[4],0.833 µM (active)
same,AC50,[5],0.166 µM (active)
same,AC50,[6],0.0469 µM (active)
same,AC50,[7],0.525 µM (active)
same,AC50,[8],0.295 µM (active)
same,AC50,[9],0.264 µM (active)
same,AC50,[3],0.525 µM (active)
same,IC50,[2],0.934 µM (active)
CCc1ccc(/C=C2/SC(=S)NC2=O)cc1,inhibition,[13],-3% (inactive)
same,fluorescence ratio (interference),[14],1 (inactive)
same,outcome,[4],inactive
same,outcome,[5],inactive
same,outcome,[6],inactive
same,outcome,[7],inactive
same,outcome,[8],inactive
same,outcome,[9],inactive
same,outcome,[3],inactive
same,outcome,[2],inactive
same,fold change,[11]; [17],1 (inactive)
same,fold change,[11]; [18],1.81
same,cell count,[11]; [19],8940
same,cell count,[11]; [20],8930
same,outcome,[15],inactive
same,z-score,[16],-0.65 (inactive)
CCNc1cc(NC2CCC(O)CC2)nc(Nc2ccc3c(ccn3Cc3ccccc3)c2)n1 (stereo not given),liver cell % of control,[10],83.4%
same,parasite % of control,[10],33.8% (inactive)
same,outcome,[4],inactive
same,AC50,[5],26.4 µM (active)
same,AC50,[6],18.7 µM (active)
same,AC50,[7],23.5 µM (active)
same,AC50,[8],16.6 µM (active)
same,AC50,[3],23.5 µM (active)
